In the library only some 9.7% were active in any assay of this set; here they are far more common.
BAP1 block: inhibitors of BAP1 deubiquitinase, primary screen, biochemical, Ub-AMC fluorescence, kinetic. 72,000 tested, 0.48% active. recombinant BAP1, Ub-AMC hydrolysis fluorescence kinetic; hits give low values. Ubiquitin carboxyl-terminal hydrolase BAP1 (Homo sapiens), Q92560. AID 436, 2006. calls only at 20 µM;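 active = activity remaining at or below 50% of control, provided the compound also passes the data quality filters; inactive = the rest, including low values that fail the filters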
Target sequence (Q92560 whole entry, looked up): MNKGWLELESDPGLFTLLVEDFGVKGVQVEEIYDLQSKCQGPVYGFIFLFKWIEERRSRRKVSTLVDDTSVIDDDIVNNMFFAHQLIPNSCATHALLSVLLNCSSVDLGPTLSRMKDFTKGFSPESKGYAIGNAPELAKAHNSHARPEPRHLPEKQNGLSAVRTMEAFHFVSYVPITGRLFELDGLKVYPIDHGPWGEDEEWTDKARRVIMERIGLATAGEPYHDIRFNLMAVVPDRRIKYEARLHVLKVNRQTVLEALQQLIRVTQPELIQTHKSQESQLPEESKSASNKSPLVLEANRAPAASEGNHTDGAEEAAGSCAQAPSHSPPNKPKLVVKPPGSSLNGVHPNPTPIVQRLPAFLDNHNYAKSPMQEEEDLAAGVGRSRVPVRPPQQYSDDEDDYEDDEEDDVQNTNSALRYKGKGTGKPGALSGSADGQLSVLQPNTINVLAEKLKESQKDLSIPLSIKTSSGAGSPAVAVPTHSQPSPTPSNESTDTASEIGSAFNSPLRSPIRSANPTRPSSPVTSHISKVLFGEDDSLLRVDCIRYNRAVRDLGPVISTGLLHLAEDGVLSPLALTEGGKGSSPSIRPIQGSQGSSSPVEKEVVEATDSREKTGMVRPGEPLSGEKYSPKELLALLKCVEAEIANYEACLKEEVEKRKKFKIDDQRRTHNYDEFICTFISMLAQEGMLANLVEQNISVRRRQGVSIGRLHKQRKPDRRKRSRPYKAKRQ
WNV NS2B-NS3 inh: inhibitors of WNV NS2B-NS3 protease, primary screen, biochemical, fluorogenic substrate; z-score (test concentration not listed); fluorogenic substrate Ex360/Em465; hits give low values; Genome polyprotein (West Nile virus), P06935; AID 577, 2007; 65,000 tested, 0.18% active; in the data active = z-score below about -3
M1 agonist: M1 muscarinic receptor agonists, primary screen, CHO-M1 cells, Fluo-4 calcium, agonist mode; Muscarinic acetylcholine receptor M1; Fluo-4 calcium fluorescence; hits give high values; B-score at 10 µM; 64,000 tested, 3% active;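 active = fluorescence rise, raw or as B-score row- and column-corrected plate score, outside the 99.7% band of its plate's samples, either direction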
Fluor 339 460: intrinsic fluorescence of library compounds, ex339/em460 – biochemical, MLSMR library, data from DPM-DC assay, artefact control, profiling panel; 65,000 tested, 5.5% active; fluorescence fold increase at 10 µM; compound autofluorescence, ex339/em460 nm, NADH buffer; hits give high values; 1 = no-compound wells, NADH background;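 active = at 10 µM, mean starting fluorescence two-fold or more over control wells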;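 also: signal is the first read of a kinetic run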
M1 antag: antagonists of rat M1 muscarinic receptor | CHO-M1 cells, Fluo-4 calcium, ACh EC80 antagonist mode; hits give low values | 64,000 tested, 3.4% active | B-score at 10 µM | AID 628, 2007;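 active = calcium fluorescence response, raw or row-and-column corrected B-score, differing from the plate sample mean either way at a set confidence level, mostly lower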
A340 absorber: compound light absorbance at 340 nm, profiling panel, artefact control, biochemical, MLSMR library, data from PS, PMK, MK assays | compound absorbance at 340 nm, fold over control | AID 708, 2007 | 65,000 tested, under 10 active | fold change at 10 µM;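 active = at 10 µM dose, initial 340 nm absorbance at least 2 fold that of control wells; inactive = change under 2 fold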;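 also: initial absorbance extrapolated from kinetic A340 decline of NADH oxidation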
M1 antag conf: rat M1 muscarinic receptor antagonists, confirmation, CHO cells, Fluo-4 calcium, duplicate; shares compounds with M1 antag; ACh EC80 antagonism; hits give low values; calcium response (max-min fluorescence) at 10 µM; 1,700 tested, 43% active; AID 677, 2007;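 active = calcium response below the same-plate mean of wells given acetylcholine alone at its 80%-effect dose, minus 3 SD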
mGluR4 antag: human mGluR4 response to M1 antagonist hits, M1 allosteric modulator project, cell-based, antagonist mode, secondary assay 1 | shares compounds with M1 antag | CHO-mGluR4 calcium flux, Fluo-4 fluorescence, glutamate EC80; hits give low values | fluorescence response (max-min) at 10 µM | 1,700 tested, 0.9% active;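 active = fluorescence response below the plate's average for near-maximal glutamate wells, less 3 SD of those wells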;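 also: raw unnormalized fluorescence span taken in the window right after glutamate addition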
Of the large screens only hits and unclear results are named; the others gave an inactive call (follow-up assays come after a bar, where shown).

CN1CCCCc2c1nc1c(c2N)CCCC1	M1 antag -2.5 | M1 antag conf inactive | mGluR4 antag inactive
CCCN(CCC)CCNC(=O)c1cc2c(=O)n(C)c3ccccc3c2n1C	none
CCCc1cc(=O)oc2cc(OCc3cccc(Cl)c3)ccc12	none (no result: WNV NS2B-NS3 inh, M1 agonist, Fluor 339 460, M1 antag, A340 absorber)
CCOC(=O)c1c(-c2ccc(Br)cc2)csc1NC(=O)C#Cc1ccccc1	none (no result: WNV NS2B-NS3 inh, M1 agonist, Fluor 339 460, M1 antag, A340 absorber)
N#Cc1c(-n2cccc2/C=N/O)sc2c1CCCC2	M1 antag -7 | M1 antag conf 248 | mGluR4 antag inactive
CCCSc1nnc2c(n1)OC(c1cccn1C)N(C(C)=O)c1ccccc1-2 (stereo not given)	M1 antag -10.1 | M1 antag conf 23 | mGluR4 antag inactive
CCOC(=O)CC(=O)CSc1nc2ccccc2c(=O)n1-c1ccc(C(=O)N2CCOCC2)cc1	none
Cc1nc(NCCCn2ccnc2)c2ccccc2n1	none
O=C(NCCN1CCOCC1)c1ccc2c(c1)N(Cc1ccccc1F)C(=O)CS2	M1 antag -3.8 | M1 antag conf 172 | mGluR4 antag inactive
CC(=O)Oc1c(Cl)cc(N(C(C)=O)S(=O)(=O)c2ccc(C)cc2)c2ccccc12	none (no result: WNV NS2B-NS3 inh, M1 agonist, Fluor 339 460, M1 antag, A340 absorber)
COC(=O)Cn1cc(C(=O)C2CC2)c2ccccc21	M1 antag -1.59 | M1 antag conf inactive | mGluR4 antag inactive
CC(C)OC(=O)CSc1nnc(-c2ccc(O)cc2)n1Cc1ccccc1	M1 antag -3.3 | M1 antag conf inactive | mGluR4 antag inactive
COC(=O)c1ccccc1OC(=O)c1ccc(Br)o1	M1 antag -4.49 | M1 antag conf inactive | mGluR4 antag inactive
COC(=O)c1[nH]c2cccc(OC)c2c1NC(=O)CCN1CC(C)CC(C)C1 (stereo not given)	Fluor 339 460 2.7, M1 antag -3.4 | M1 antag conf inactive | mGluR4 antag inactive
Cn1c(=O)c2c(nc(CN3CCC(C(N)=O)CC3)n2Cc2c(Cl)cccc2Cl)n(C)c1=O	M1 antag -4.1 | M1 antag conf inactive | mGluR4 antag inactive
O=C(CSc1ncccc1-c1nc2ccccc2[nH]1)NCc1ccco1	none
CC(=O)Nc1ccc(Oc2cc(NC(=O)c3cc(-c4ccc(Cl)cc4)nc4ccccc34)cc([N+](=O)[O-])c2)cc1	none (no result: WNV NS2B-NS3 inh, M1 agonist, Fluor 339 460, M1 antag, A340 absorber)
Cc1ccc2nc(NC3=NCN(CCN4CCOCC4)CN3)nc(C)c2c1	M1 antag -2.6 | M1 antag conf 317 | mGluR4 antag inactive
CCOC(=O)c1sc(NC(=O)CSc2nncs2)c(C(=O)OCC)c1C	M1 antag -5 (not shown: BAP1 block) | M1 antag conf inactive | mGluR4 antag inactive
N=c1c2c(n(Cc3ccc(Cl)c(Cl)c3)c3c1CCC3)CCCC2	M1 antag -2.45 | M1 antag conf 433 | mGluR4 antag inactive
CCCCn1c(=O)n(Cc2cccc(F)c2)c(=O)c2c1ncn2Cc1ccco1	M1 antag -1.5 | M1 antag conf inactive | mGluR4 antag inactive
O=c1cc(-c2ccccc2)c2ccccc2[nH]1	none (not shown: BAP1 block)
O=C(Nc1ccc2c(c1)OCO2)C1CCN(Cc2cnn(-c3ccccc3)c2-n2cccc2)CC1	M1 antag -2.1 | M1 antag conf inactive | mGluR4 antag inactive
Cc1nc2c(c(=O)n1CCC1=CCCCC1)c1nc3ccccc3nc1n2/N=C/c1ccco1	none
CC(=O)c1ccc(OCC(O)CN2C(C)(C)CC(O)CC2(C)C)cc1 (stereo not given)	M1 antag -3.13 | M1 antag conf inactive | mGluR4 antag inactive
C=CCn1c(COc2cccc3cccnc23)nnc1SCC(=O)O	none
COc1ccc(Cl)cc1C(=O)NCC(c1ccco1)N1CCCC1 (stereo not given)	M1 antag -4.64 (no result: BAP1 block) | M1 antag conf 390 | mGluR4 antag inactive
